Source: PubChem (several laboratories)
A selection: hits, their analogues and other compounds. The true share with any hit is near 3.3%.
SMARCA2 act = increases SMARCA2 function in MMTV reporter cells. MG213 cells, MMTV-luciferase reporter, dexamethasone, overnight. activation, % at 9.1 µM. 370,000 compounds, 1% hits; in the data active = activation above about 7.8%;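 note: 0% = vehicle wells and 100% = reference activator wells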
esBAF inh = inhibitors of esBAF chromatin remodeling in mouse ES cells | Bmi1-luciferase knock-in reporter, 24 h; 100% = twice the neutral-well signal | reporter increase, % at 12.5 µM | 350,000 compounds, 2% hits | AID 602393; in the data active = activation above about 40%;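 note: 0% = median of the plate's neutral control wells and 100% = double that signal; a rise in the Bmi1 reporter signal indicates esBAF inhibition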
Gli-Sufu antag = Gli-Sufu pathway antagonism | inhibition, % at 5 µM | 340,000 compounds, 0.74% hits | Sufu-KO-LIGHT fibroblasts, Gli luciferase reporter luminescence;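 active = inhibition above about 55%, limit read from the data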;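 note: 0% = DMSO-treated cells and 100% = wells with medium but no cells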
697 NFkB inh = inhibitors of the PMA/ionomycin-induced NF-kB reporter in 697 B cells; 697 B-cell NF-kB luciferase reporter, 16 h; inhibition, % at 4 µM; 330,000 compounds, 0.33% hits; AID 435022; in the data active = inhibition above about 35%
Jurkat NFkB inh = inhibitors of the PMA/ionomycin-induced NF-kB reporter in Jurkat cells; PMA/ionomycin-induced NF-kB luciferase reporter, luminescence; AID 435003; inhibition, % at 4 µM; 330,000 compounds, 0.53% hits; in the data active = inhibition above about 50%
Numbers without * were called inactive.

Screening CC(=O)Nc1ccc2c(c1)C(=O)N(C)[C@H]1CC[C@@H](CC(=O)NC3CCCCC3)O[C@@H]1CO2 returned esBAF inh -2.3.
For Cc1nc(NCCC(C)C)c2nnn(Cc3ccccc3)c2n1 the results were SMARCA2 act -4.2, esBAF inh 3.8, 697 NFkB inh -15.2 and Jurkat NFkB inh -7.4.
`Cc1nn(C(=O)c2cccs2)c(N)c1-c1ccccc1` gave SMARCA2 act 4.6, esBAF inh 85.3*, Gli-Sufu antag -53.0, 697 NFkB inh -114.8 and Jurkat NFkB inh -80.1.
For O=C(O)[C@@H]1[C@@H](CO)[C@@H]2Cn3c(ccc(-c4ccccc4)c3=O)[C@@H]2N1Cc1ccccc1F the results were esBAF inh 2.7.
For C=CCNc1nc(-c2c(C)nc3ncccn23)cs1 the results were SMARCA2 act 3.0, esBAF inh -0.9, Gli-Sufu antag 1.5, 697 NFkB inh -6.2 and Jurkat NFkB inh -14.3.
O=C(Nc1nc(-c2ccccc2)cs1)c1cccs1 was read as SMARCA2 act -0.4, esBAF inh 61.6*, Gli-Sufu antag -65.7, 697 NFkB inh -69.1 and Jurkat NFkB inh -62.6.
Screening CO[C@@H]1CN(C)C(=O)c2cc(NS(=O)(=O)c3ccccc3F)ccc2OC[C@H](C)NC[C@@H]1C returned esBAF inh -4.0.
Screening O=C(Nc1cc(Br)ccc1O)c1cc(-c2ccc3c(c2)OCO3)on1 returned SMARCA2 act 4.2, esBAF inh 45.5*, Gli-Sufu antag -10.0, 697 NFkB inh -39.6 and Jurkat NFkB inh -63.7.
Screening c1csc(-c2nc3ccccc3[nH]2)c1 returned SMARCA2 act 3.0, esBAF inh 45.9*, Gli-Sufu antag 7.6, 697 NFkB inh -35.5 and Jurkat NFkB inh -35.1.
`COc1ccccc1OCC(=O)/C=C1/N(C)c2ccccc2C1(C)C` gave SMARCA2 act -4.0, Gli-Sufu antag 13.8, 697 NFkB inh -1.4 and Jurkat NFkB inh 17.2.
For CC=Cc1ccc2n(c1=O)C[C@H]1[C@H](CO)[C@@H](C(=O)NCCc3cn(C)cn3)[C@@H]2N1C(=O)C1CCCC1 (mixture of isomers) the results were esBAF inh -0.8.
Screening CC(C)(C)c1ccc(C(=O)NCCC(=O)N2CCCC2)cc1 returned SMARCA2 act 0.8, esBAF inh 46.8*, Gli-Sufu antag -10.1, 697 NFkB inh -121.2 and Jurkat NFkB inh -104.9.
Cc1ccc(C2NC(=O)c3c(sc(C)c3C)N2)c(O)c1 (stereo not given) was read as SMARCA2 act 1.1, esBAF inh 98.1*, Gli-Sufu antag 40.1, 697 NFkB inh -43.0 and Jurkat NFkB inh -28.0.
For O=C(NCCc1ccc(Cl)cc1)c1ccc(Br)s1 the results were SMARCA2 act 2.5, esBAF inh 64.3*, Gli-Sufu antag -61.9, 697 NFkB inh -81.7 and Jurkat NFkB inh -82.0.
`CO[C@H]1CN(C)C(=O)c2cc(NC(=O)c3ccccc3)ccc2OC[C@@H](C)N(C(C)=O)C[C@H]1C` gave esBAF inh -0.4.
CCOC(=O)C(CC(=O)c1ccccc1)CC(=O)c1ccccc1 was read as SMARCA2 act 4.4, esBAF inh 56.9*, Gli-Sufu antag -43.1, 697 NFkB inh -20.1 and Jurkat NFkB inh -76.8.
Screening O=C(NN=C1CCC(=NNC(=O)c2ccccn2)CC1)c1ccccn1 returned SMARCA2 act 11.3*, Gli-Sufu antag -5.0, 697 NFkB inh 8.2 and Jurkat NFkB inh 5.7.
Screening O=C(O)c1ccc(-c2nc(-c3ccc(Cl)cc3Cl)cs2)cc1 returned SMARCA2 act 4.4, esBAF inh 59.7*, Gli-Sufu antag 11.5, 697 NFkB inh -161.6 and Jurkat NFkB inh -26.8.
COC(=O)c1cccc(CN2C(=O)C(C)Sc3cc(Cl)ccc32)c1 (stereo not given) was read as SMARCA2 act 2.6 and esBAF inh 45.4*.
For C[C@H]1CN([C@@H](C)CO)C(=O)Cc2cc(N(C)C)ccc2O[C@@H]1CN(C)S(C)(=O)=O the results were esBAF inh -1.7.
Screening Cc1ccc(S(=O)(=O)N(C)C)cc1NC(=S)NC(=O)C12CC3CC(CC(C3)C1)C2 returned SMARCA2 act 2.9, Gli-Sufu antag 66.4*, 697 NFkB inh -62.4 and Jurkat NFkB inh 26.5.
`C=C1[C@@H](O)[C@@H]2O[C@]3(CC[C@H](/C=C/[C@@H](C)[C@@H]4CC(C)=CC5(O[C@H](C[C@@](C)(O)C(=O)OC)CC[C@H]5O)O4)O3)CC[C@H]2O[C@@H]1[C@@H](O)C[C@H](C)[C@H]1OC2(CCCCO2)CC[C@H]1C` (stereo not given in full) gave Gli-Sufu antag 90.2*, 697 NFkB inh -12.9 and Jurkat NFkB inh -5.5.
For Cc1ccc(CNS(=O)(=O)c2c(C)[nH]c(C)c2C(=O)N2CCCCC2)cc1 the results were SMARCA2 act -1.8, esBAF inh -0.3, Gli-Sufu antag -5.6, 697 NFkB inh -0.3 and Jurkat NFkB inh 1.5.
CC(=O)Oc1ccc2occ(C(=O)c3cccs3)c2c1 was read as SMARCA2 act 1.7, esBAF inh 60.2*, Gli-Sufu antag 10.0, 697 NFkB inh -135.2 and Jurkat NFkB inh -73.3.
For C[C@@H]1CCCCO[C@H](CN(C)Cc2ccc(C(F)(F)F)cc2)[C@@H](C)CN([C@@H](C)CO)C(=O)c2cc(NC(=O)Cc3ccccc3)ccc2O1 the results were esBAF inh -2.0.
For CCCn1cnc2c(sc3nc4c(cc32)CSC(C)(C)C4)c1=O the results were SMARCA2 act -0.2, esBAF inh 69.7*, Gli-Sufu antag -50.1, 697 NFkB inh -88.6 and Jurkat NFkB inh -70.4.
